From PubChem BioAssay
DT40 TDP1 CPT: qHTS for Inhibitors of human tyrosyl-DNA phosphodiesterase 1 (TDP1): qHTS in cells in presence of CPT | chicken DT40 Tdp1-/-;hTDP1 cells + 20 nM CPT, ATP luminescence, 48 h | Potency, µM (titrated, usually from 46.2 µM), inactives show top-dose activity change, negative = growth inhibition, most hits filed as inhibitors | 420,000 compounds, 12% hits | AID 686979, 2013; also: % is scaled to controls: 0 for no effect and ±100 for the full control effect; nearly all actives have a fitted effect of over 55% in size
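Cell growth measured by CellTiter-Glo luminescence after a minimum 48 h, 37 C compound exposure with 20 nM CPT in Tdp1-knockout DT40 cells stably expressing hTDP1, seeded 400/well; qHTS titration format.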
TDP1 block: qHTS Assay for Inhibitors of Tyrosyl-DNA Phosphodiesterase (TDP1); Tyrosyl-DNA phosphodiesterase 1 (Homo sapiens), Q9NUW8; recombinant TDP1, AlphaScreen DNA substrate cleavage; Potency, µM (highest dose often 130 µM), inactives show top-dose activity change, negative = inhibition, actives largely listed as inhibitors; 350,000 compounds, 0.28% hits; also: % is scaled to controls: 0 for no effect and ±100 for the full control effect; nearly all actives have a fitted effect of over 40% in size
Target sequence (Q9NUW8 whole entry, looked up): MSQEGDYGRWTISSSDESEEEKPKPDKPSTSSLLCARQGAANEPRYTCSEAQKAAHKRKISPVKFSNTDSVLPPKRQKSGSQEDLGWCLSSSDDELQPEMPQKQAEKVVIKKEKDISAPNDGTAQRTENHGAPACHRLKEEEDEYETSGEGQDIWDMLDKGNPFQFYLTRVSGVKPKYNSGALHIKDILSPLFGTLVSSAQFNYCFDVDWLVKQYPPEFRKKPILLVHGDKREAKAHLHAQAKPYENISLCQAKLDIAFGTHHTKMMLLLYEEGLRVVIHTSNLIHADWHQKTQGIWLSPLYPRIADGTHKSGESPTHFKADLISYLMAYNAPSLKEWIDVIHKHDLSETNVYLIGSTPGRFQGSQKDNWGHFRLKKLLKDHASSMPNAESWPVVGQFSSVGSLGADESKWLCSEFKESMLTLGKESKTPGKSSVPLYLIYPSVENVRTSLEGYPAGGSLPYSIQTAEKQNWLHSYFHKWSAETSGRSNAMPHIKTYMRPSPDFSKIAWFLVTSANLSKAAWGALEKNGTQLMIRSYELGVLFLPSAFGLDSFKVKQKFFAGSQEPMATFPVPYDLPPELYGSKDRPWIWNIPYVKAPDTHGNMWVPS
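Compounds were preincubated with Tdp1 (1 nM final) for 15 min at room temperature before substrate (15 nM final) started a 5 min reaction; beads (10 ug/ml final) were then added for 10 min before AlphaScreen detection.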
ClpP mod: qHTS Assay for Activators of ClpP; Potency, µM (titrated, usually from 57.5 µM), without a hit: top-dose activity change, negative = active; purified B. subtilis ClpP, FRET peptide cleavage, 20 min; 340,000 compounds, 1.9% hits; ATP-dependent Clp protease proteolytic subunit (Bacillus subtilis (strain 168)), P80244; active = well fitted falling curve with a large enough effect; inconclusive = small, poorly fitted or top-dose-only effect; inactive = no such curve, though single readings can be large or run the other way; also: the source files actives as falling curves though it sought activators and does not explain the sign; nearly all actives have a fitted effect of over 65% in size
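Purified B. subtilis ClpP, 10 microg/mL final in Tris/HCl pH8 with KCl, BSA, glycerol and Tween-20, cleaved an Abz/nitrotyrosine-quenched decapeptide. Fluorescence (ex 320, em 430) was read at 0 and 20 min at room temperature. Delta was normalized to 5.8 microM ADEP and DMSO/no-enzyme controls.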
TDP1 cell noCPT: qHTS for Inhibitors of human tyrosyl-DNA phosphodiesterase 1 (TDP1): qHTS in cells in absence of CPT; DT40 Tdp1-/- hTDP1 cells, no CPT, ATP luminescence, 48 h; Potency, µM (top dose mostly 46.2 µM), for the others: top-dose activity change, negative = growth inhibition, usual class: inhibitors; 420,000 compounds, 15% hits; AID 686978, 2013; also: % is scaled to controls: 0 for no effect and ±100 for the full control effect; nearly all actives have a fitted effect of over 55% in size
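Camptothecin absent (DMSO only). Human TDP1-complemented DT40 knockout cells, 400 cells/well, 37 °C for minimum 48 hr; ATP measured via CellTiter-Glo, 30 min dark incubation, luminescence.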
An asterisk follows results filed as active; u = inconclusive; x = not tested or not shown; [ ] = remark or other dose. In the library only some 17% were active in any assay of this set; here they are far more common. Unless noted, calls follow the shape of the dose curve; as a rule, active = well fitted curve in the direction sought with a large enough effect; inconclusive = small, poorly fitted or top-dose-only effect, or another doubt; inactive = no such curve, though single readings can be large; an effect the other way counts as inactive or inconclusive. Potency is read from the fitted curve at half-maximal effect.

SMILES | DT40 TDP1 CPT | TDP1 block | ClpP mod | TDP1 cell noCPT
CCCc1cnc2c(c1SCC(=O)Nc1ccccc1F)c(=O)n(C)c(=O)n2C | u | 0% | -5% | 23µM*
O=C(COC(=O)c1ccc2c(c1[N+](=O)[O-])C(=O)c1ccccc1C2=O)NC1CC1 | 3.7µM* | 4% | x | u
CCN(CC)S(=O)(=O)c1cccc(C(=O)Nc2ccccc2C(=O)Nc2ccc(OC)cc2)c1 | 10µM* | 3% | -4% | 10µM*
COc1cc(OC)cc(-c2c(-c3cccs3)c3cc(-c4cccc5[nH]ccc45)ccc3n2C)c1 | u | 2% | 4% | u
CC(C)(C)NC(=O)C(c1cc2ccccc2o1)n1c(-c2ccc(-c3ccccc3)cc2)nc2ccccc21 (stereo unspecified) | 16µM* | x | 4% | u
CC(C)(C)[C@H]1C=C(C(=O)N2CCN(Cc3ccccc3)CC2)O[C@@H](OCc2ccc(CO)cc2)C1 | u | 1% | -3% | u
COc1ccccc1CN(C)C(=O)c1cc(S(=O)(=O)N2CCCCCC2)ccc1OC | u | x | 1% | u
Cc1cc(N2CCN(C(C(=O)NC3CCCC3)c3ccc(F)cc3)CC2)c2ccccc2n1 (stereo unspecified) | 18µM* | x | -4% | u
CC1(C)Cc2c(C#N)c(NCCc3ccccc3)nc(-c3ccco3)c2CO1 | u | x | 28µM* | u
COc1ccc(OCc2cc(/C=N\NC(=O)c3ccccc3)ccc2OC)cc1 | 4.6µM* | 4% | -13% | 5.2µM*
CC(=O)N1CCOc2ccc(S(=O)(=O)N3CCC(C(=O)NCc4ccc(F)cc4)CC3)cc21 | 3% | -1% | 0% | 4%
CCn1c(C(=O)N2CCC(C(=O)N3CCN(c4ccc(OC)cc4)CC3)CC2)cc2sccc21 | 9.2µM* | 6% | -2% | 13µM*
COc1ccc(-n2cnc3c(sc4nccc(N(C)C)c43)c2=O)cc1 | -27% | -8% | 14µM* | u
CCN1C(=O)[C@H]2[C@@H](c3ccc(-c4cccc(Cl)c4)c(OC)c3)N3CCCC[C@@]3(C(=O)OC)[C@H]2C1=O | u | -1% | -13% | 23µM*
CCN(CC)CCCNc1cc(-c2ccccc2)nc(C)n1 | 3% | -4% | -10% | 3%
CC1=C(C(=O)Nc2cccc(C(=O)NCc3ccccc3C)c2)SCCO1 | -15% | 8% | 0% | 2%
COc1ccc(C(=O)NC2CCCCCCC2)cc1OC | -6% | x | 1% | -16%
COC(=O)[C@H](Cc1ccccc1)NC(=O)N1CCN(c2ccc(F)cc2)CC1 | u | x | -1% | -22%
COc1cc(OC)c(NC(=O)NC(C)c2c(-n3cccc3)sc(C)c2C)cc1Cl (stereo unspecified) | -25% | 8% | -4% | -20%
Cc1cc(C)n(CC(=O)NNC(=O)COc2ccc(Br)cc2F)n1 | -7% | 1% | 1% | -6%
Cc1cc(C(=O)N2CCCC(C(=O)c3cccc4ccccc34)C2)nc(C)n1 (stereo unspecified) | u | x | -3% | u
CSCCC(c1nc2ccccc2[nH]1)n1c(-c2ccc3ncccc3c2)nc2ccccc21 (stereo unspecified) | u | x | -25% | u
Cc1coc2cc3oc(=O)c(CCC(=O)N4CCCCC4)c(C)c3cc12 | 13µM* | 9% | 4% | 21µM*
CCOC(=O)N1CCC(N2Cc3cccc(C(=O)Nc4ccc(N(CC)CC)cc4C)c3C2=O)CC1 | u | 17% | 0% | 16µM*
CCc1ccccc1NC(=O)CSc1nc2n[nH]c(C)c2c(=N)n1-c1ccc(OC)cc1 | 9.2µM* | 0% | 3% | 8.2µM*
SMILES | DT40 TDP1 CPT | TDP1 block | ClpP mod | TDP1 cell noCPT
CN(C)c1ccc(S(=O)(=O)N2CCCCC2)cc1NC(=O)C1CSC2(C)CCC(=O)N12 (stereo unspecified) | -25% | 3% | -3% | 26µM*
CCNc1ncc2nc(-c3ccc(Cl)cc3)c(=O)n(Cc3cccc(OC)c3)c2n1 | -29% | x | x | -17%
CCOC(=O)CC1(NC(=O)c2cc(COc3c(F)cccc3F)on2)CCCCC1 | 12µM* | -7% | 0% | 8.2µM*
CCNc1ncc2nc(C)c(=O)n(Cc3cccc(OC)c3)c2n1 | -2% | x | x | u
CCOc1ccc(-n2c(-c3ccco3)nc3c(cnn3-c3ccc(C)cc3)c2=O)cc1 | u | 4% | 0% | u
Cc1nnc(C)c2c(C)n(-c3ccc4ncccc4c3)c(C)c12 | 12µM* | -3% | -7% | u
